The values below come from PubChem BioAssay (NCI).

About 83,000 compounds went through this panel and 20% of them were active in at least one assay; those are over-represented in the sample as a whole.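 Assay: single dose, 48 h. Readout: percent growth (0 = no net growth; negative = cell death). Active: <10.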 Values without a mark were called inactive. Calls of active or inactive are those of the source.

The assay concerns T-47D breast. The experiment in a line: NCI-60 one-dose screen, 48 h (100 = growth as untreated, 0 = no growth, -100 = all killed). The settings on record: 10 µM unless noted. Here is the method: Growth inhibition of the T-47D human tumor cell line is measured as a screen for anti-cancer activity. Cells are grown in 96 well plates and exposed to the test compound for 48 hours. Compounds are tested at a single concentration, which is 10^-5 M for most compounds. The reported endpoint is percent growth (GI% or GIPRCNT), where numbers from 0 - 100% represent growth inhibition, and numbers from -100% - 0 represent cell death. For example, a value of 40 represents 60% growth inhibition. A value of 0 means no net growth occurred over the course of the experiment. A value of -40 indicates 40% of cells at the beginning of the experiment died by the end of the experiment. A value of -100 means all cells are dead at the end of the experiment.
NCI-60 Human Tumor Cell Lines Screen was performed using the standard one-dose NCI protocol, which is described in more detail at https://dtp.cancer.gov/discovery_development/nci-60/default.htm.
Compounds with GIPRCNT values below 10 were considered active. Activity score was based on GIPRCNT using the following formula: […]
Score is 0 for GIPRCNT values of 100 or above, 50 for GIPRCNT values of 0, and 100 for GIPRCNT values of -100.
In the case of `CCOC(=O)c1cccc(NC2=C(Cl)C(=O)C(C)=C(C)C2=O)c1`, the growth was -37.5% (active).

With `CCOP(=O)(OCC)OC[C@]12CCC(C)(C)C[C@H]1C1=CC[C@@H]3[C@@]4(C)CC[C@H](OP(=O)(OCC)OCC)C(C)(C)[C@@H]4CC[C@@]3(C)[C@]1(C)CC2`, the growth is 26.2%.

As for `COc1ccc(/C=N/N=C(/c2ccccc2)c2ccc3nc(-c4ccc(Cl)cc4)[nH]c3c2)cc1`, the growth is 63.5%.

Take `CCN(CC)S(=O)(=O)c1ccc(-c2nc(C(Cl)Cl)nc3cc(C)nn23)cc1`: the growth was 60.9%.

On to `Cn1cc(-c2nn3cc(-c4ccncc4)nc3s2)c2cc(Br)ccc21`, for which the growth is 37.5%.

`NC(=S)n1c(=O)n(-c2cccc(C(F)(F)F)c2)c(=O)c2cc(-c3ccc(F)cc3F)ccc21`: the growth was -12.9% (active).

For the molecule `Cn1cc(-c2nc(N)nnc2-c2c[nH]c3ccc(Br)cc23)c2cc(F)ccc21`, the growth is 74.8%.

In the case of `COc1cc(/C=N\NC(=O)c2ccc3nc(-c4ccc(Br)cc4)[nH]c3c2)cc(OC)c1OC`, the growth was 9.41% (active).

Turning to `COC(=O)c1cccc(NC2=CC(=O)C(C)=C(C)C2=O)c1`, the growth was 64.4%.

`O=C(CSc1nc2ccccc2c(=O)n1-c1ccc(S(=O)(=O)Nc2ccc(Cl)nn2)cc1)Nc1ccc(S(=O)(=O)Nc2ccc(Cl)nn2)cc1`: the growth is 98.1%.

As for `CC(C)Sc1nc(-c2ccccc2)c(C#N)c(N2CCOCC2)n1`, the growth is 68.5%.

As for `Cc1ccc2c(n1)C(=O)C(Cl)=C(Nc1cccc(C)c1C)C2=O`, the growth is -56.7% (active).

Take `CCOC(=O)c1c(NC(=O)c2cccc(C(F)(F)F)c2)sc2c3c(ccc12)OCN(C)C3`: the growth was -38.2% (active).

For `CCCCN1C(=O)/C(=c2\sc3n(c2=O)C2C(NN=3)N(CC)C(=O)N2CC)c2cccc(C)c21` (stereo not given), the growth is 41.4%.

As to `CCCCCCN1C=C/C(=C\C(=O)n2ccc3ccccc32)c2ccccc21`, the growth is 31.1%.

`Cc1ccc(N2CCN(C3=C(Cl)C(=O)c4ncccc4C3=O)CC2)cc1`: the growth is -56.1% (active).

As to `O=C(CSc1nnc(-c2ccc(Cl)cc2)n1-c1ccccc1)Nc1cccc(F)c1`, the growth is 3.95% (active).

On to `Cc1ccc(C)c(NC2=C(Cl)C(=O)c3nc(C)ccc3C2=O)c1`, for which the growth is -58% (active).

On to `COc1ccc(C(=NNS(=O)(=O)c2ccc(C)cc2)c2ccccc2)cc1OC`, for which the growth is 90%.

In the case of `Cc1[nH]c(C(=O)Nc2ccc(S(=O)(=O)N3CCCCC3)cc2OCCOCCOCCOCCOCCOCCOCCOCCOCCOc2cc(S(=O)(=O)N3CCCCC3)ccc2NC(=O)c2[nH]c(C)c3c2CCCCC3=O)c2c1C(=O)CCCC2`, the growth is 7.19% (active).

With `C#CCn1cc(/C=N/Nc2nc(-c3ccc(Br)cc3)cs2)c2ccccc21`, the growth was 76.4%.

With `C(=N\Nc1nc(N/N=C/c2ccc3c(c2)OCO3)nc(N2CCCCC2)n1)/c1ccc2c(c1)OCO2`, the growth was 87.2%.

With `C#C[C@]1(O)CC[C@H]2[C@@H]3CC=C4c5sc(Nc6cc(C)cc(C)c6)nc5CC[C@]4(C)[C@H]3CC[C@@]21C`, the growth was 33.8%.

As to `O=C(CCCCCCN1CC(=O)N2[C@@H](C3CC3)c3[nH]c4ccccc4c3C[C@H]2C1=O)NO`, the growth was 66.1%.

With `C/C(=N\NC(=O)Nc1ccccc1)c1nnn(-c2ccc([N+](=O)[O-])cc2)c1C`, the growth is 98.2%.

For the molecule `COc1ccc2c(c1)c(-c1nnc(N)nc1-c1c[nH]c3ccc(F)cc13)cn2C`, the growth is 46.5%.

In the case of `CCN(CC)c1ccc(/C=N/NC(=O)c2ccc(NS(C)(=O)=O)cc2)c(O)c1`, the growth is 26.3%.

For the molecule `COc1ccc2c(c1)c(/C=N/Nc1ccnc3cc(Cl)ccc13)cn2C`, the growth was -64.1% (active).

On to `Cc1ccc2c(n1)C(=O)C(Cl)=C(Nc1cccc(C(=O)OC(C)(C)C)c1)C2=O`, for which the growth is 59.1%.

Consider `Cc1[nH]c(C(=O)Nc2ccc(C(N)=O)cc2N2CCOC(C)C2)c(Cl)c1Cl` (stereo not given), for which the growth was 83%.

In the case of `Cc1ccc(C(=O)Nc2ccc(CNCCN3CCOCC3)c(C(F)(F)F)c2)cc1C#Cc1cnc2cccnn12`, the growth is 4.34% (active).

`O=C1Nc2ccccc2/C1=C/c1ccc(OCC(=O)c2ccccc2)cc1`: the growth is 97.6%.

Consider `CCNC(=O)Oc1ccc(/C(=C(/C)c2ccc(Cl)cc2)c2ccc(OCCN3CCCCCC3)cc2)cc1`, for which the growth is 10.8%.

As for `N#Cc1c(-c2cccs2)cc(-c2cnccn2)nc1SCC(=O)N/N=C/c1ccccc1`, the growth is 25.6%.

For `CC(C)(C)c1cc(NC(=O)Nc2ccc(-c3cn4c5c(sc4n3)CCc3c[nH]cc3-5)cc2)no1`, the growth is 18.5%.

As for `Cn1c(SCC(=O)c2ccc(Br)cc2)nc2ccccc2c1=O`, the growth was 78.4%.

On to `O=C1c2ccccc2C23C(=C(c4cncnc4)c4ccccc42)CCCN13` (stereo not given), for which the growth is 93.3%.

Turning to `CCNCCOc1ccc(/C(=C(/CC)c2ccc(Cl)cc2)c2ccc(OCCCN(C)C)cc2)cc1`, the growth is -60.2% (active).

With `CCOC(=O)c1ccc(NC2=C(Cl)C(=O)c3nc(C)ccc3C2=O)cc1`, the growth is -0.935% (active).

On to `Cn1cc(-c2nn3cc(-c4ccncc4)nc3s2)c2cc(F)ccc21`, for which the growth is 41.4%.
